Results filed as inconclusive are left out. The source made the active and inactive calls. Calls follow the shape of the dose curve; as a rule, active = well fitted curve in the direction sought with a large enough effect; inconclusive = small, poorly fitted or top-dose-only effect, or another doubt; inactive = no such curve, though single readings can be large or run the other way.
Target: Relaxin receptor 1 (Homo sapiens) (UniProt Q9HBX9)
Test: qHTS Assay for Agonists of the Relaxin Receptor RXFP1: RXFP1 SAR
Conditions: HEK293T-RXFP1 cAMP TR-FRET, 30 min; efficacy: stronger effect = higher value
From the text: The relaxin hormone is involved in the variety of biological functions in normal tissues and diseases. The role of relaxin is well-established in female reproduction and parturition, mammary gland and endometrial development, maintenance of myometrial quiescence during pregnancy. Relaxin signaling through its G protein-coupled receptor (GPCR) RXFP1 results in ECM remodeling through regulation of collagen deposition, cell invasiveness, proliferation and overall tissue homeostasis. […] Recombinant human relaxin (rhRlx) is currently being tested in clinical trials as a protective agent in congestive heart failure, in treating severe preeclampsia, and as an anti-fibrotic agent in systemic sclerosis. Upon relaxin binding RXFP1 activation leads to the activation of adenylate cyclase (AC) via Gs. cAMP will activate PKA, which phosphorylates many signaling proteins. Thus, detection of cAMP increase is an easy and reliable indication of relaxin receptor activation. To screen for agonists of the relaxin receptor, a HEK293T cell line stably transfected with RXFP1 was used. RXFP1 activation was assayed by changes in cAMP levels as detected with a time-resolved fluorescence energy transfer (TR-FRET) cAMP detection kit. NIH Chemical Genomics Center [NCGC] NIH Molecular Libraries Probe Production Centers Network [MLPCN] MLPCN Grant: R03 MH085705-01A1 Assay Submitter (PI): Alexander Agoulnik
This is a cell-based assay for cAMP second messenger response to screen for agonists of the RXFP1 receptor. The assay was conducted in the presence of a PDE4 inhibitor (Ro 20174). The cells were lysed and the cAMP levels were measured with a TR-FRET cAMP kit. Presence of cAMP in the cell lysate disrupts binding between the cryptate-labeled anti-cAMP and d2-labeled cAMP pair, leading to a decrease in the TR-FRET signal. Data were normalized to the controls for basal activity (buffer only) and 100% activity (29 nM porcine relaxin). The EC50 values were determined from concentration-response data modeled with the standard Hill equation 1536-well assay protocol for the HEK293 RXFP1 cAMP assay: (1) Add 3 ul HEK293 RXFP1 cell culture. 2000 cells/well in DMEM/F12, 10% FBS, 1x Pen/Strep (dispensed offline with MultiDrop Combi). (2) Incubate 16-24 hr at 37C, 5% CO2. (3) Add 1 ul 400uM Ro20174 in DPBS, 0.05% BSA, 0.005% Tween 20. (3) Add 23 nl compounds in DMSO solution. Final concentration was 0.5 - 58 uM. (4) Incubate 30 min at 37C, 5% CO2. (5) Add 1 ul cAMP-d2 in lysis buffer (HTRF cAMP HiRange kit, CisBio). (6) Add 1 ul anti-cAMP antibody-cryptate in lysis buffer (HTRF cAMP HiRange kit, CisBio). (7) Incubate 30 min at room temperature. (6) Detect the assay plate in a ViewLux plate reader (PerkinElmer) with Ex=320 nm, Em1=615 nm and Em2=665 nm. Keywords: relaxin, RXFP1, RXFP2, G-protein coupled receptor, cAMP, agonist, high throughput screening, MLSMR, MLSCN, NIH Roadmap, qHTS and NCGC

Relaxin receptor 1 (Homo sapiens), sequence (Q9HBX9 whole entry, looked up): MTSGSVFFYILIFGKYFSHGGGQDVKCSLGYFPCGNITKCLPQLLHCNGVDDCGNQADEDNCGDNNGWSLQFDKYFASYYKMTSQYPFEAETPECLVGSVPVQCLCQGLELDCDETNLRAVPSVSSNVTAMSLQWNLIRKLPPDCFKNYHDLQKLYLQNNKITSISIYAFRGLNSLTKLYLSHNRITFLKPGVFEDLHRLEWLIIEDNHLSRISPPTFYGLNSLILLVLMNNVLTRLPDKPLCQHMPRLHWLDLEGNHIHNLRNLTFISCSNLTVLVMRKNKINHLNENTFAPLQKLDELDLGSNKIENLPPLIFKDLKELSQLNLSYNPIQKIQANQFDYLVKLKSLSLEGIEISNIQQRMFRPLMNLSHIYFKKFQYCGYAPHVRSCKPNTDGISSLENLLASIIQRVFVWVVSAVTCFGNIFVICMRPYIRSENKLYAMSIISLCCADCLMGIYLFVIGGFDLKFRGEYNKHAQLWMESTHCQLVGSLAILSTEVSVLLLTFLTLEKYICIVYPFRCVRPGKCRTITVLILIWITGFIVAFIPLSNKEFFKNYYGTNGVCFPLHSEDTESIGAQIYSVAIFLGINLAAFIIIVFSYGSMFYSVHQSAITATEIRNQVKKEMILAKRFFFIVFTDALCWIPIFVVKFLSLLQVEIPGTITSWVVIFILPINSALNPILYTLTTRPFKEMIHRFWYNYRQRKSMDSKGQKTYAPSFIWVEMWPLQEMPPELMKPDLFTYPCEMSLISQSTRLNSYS

| SMILES | Potency | efficacy |
| --- | --- | --- |
| CCOc1ccccc1C(=O)Nc1sccc1C(=O)Nc1cccc(S(=O)(=O)C(F)(F)F)c1 | 2360 nM (active) | – |
| COCCOc1ccccc1C(=O)Nc1ccccc1C(=O)Nc1cccc(C(F)(F)F)c1 | 747 nM (active) | – |
| O=C(Nc1cccc(-c2cccc(C(F)(F)F)c2)c1)c1ccccc1NC(=O)C1CCCCC1 | – | 15% (inactive) |
| O=C(NCc1ccco1)c1ccccc1NC(=O)c1ccccc1NC(=O)C1CCCCC1 | 9400 nM (active) | – |
| O=C(Nc1cccc(C(F)(F)F)c1)c1ccccc1NC(=O)C1CCCC1 | 2360 nM (active) | – |
| O=C(Nc1cccc(C(F)(F)F)c1)c1ccccc1NC(=O)C1CC1 | 8380 nM (active) | – |
| O=C(NCc1cccc(C(F)(F)F)c1)c1ccccc1NC(=O)C1CCCCC1 | – | 4.71% (inactive) |
| CCOc1ccccc1C(=O)Nc1ccccc1C(=O)Nc1cccc(C(F)(F)F)c1 | 265 nM (active) | – |
| O=C(Nc1cccc(Cl)c1)c1ccccc1NC(=O)C1CCCCC1 | 3340 nM (active) | – |
| COc1ccccc1C(=O)Nc1ccccc1C(=O)Nc1cccc(C(F)(F)F)c1 | 334 nM (active) | – |
| O=C(Nc1cccc(-c2ccccc2C(F)(F)F)c1)c1ccccc1NC(=O)C1CCCCC1 | 2650 nM (active) | – |
| CCCCOc1ccccc1C(=O)Nc1ccccc1C(=O)Nc1cccc(S(=O)(=O)C(F)(F)F)c1 | 47.1 nM (active) | – |
| O=C(Nc1cccc(C(F)(F)F)c1)c1ccccc1NC(=O)c1ccccc1OC(F)(F)F | 1180 nM (active) | – |
| COc1ccccc1C(=O)Nc1ccccc1C(=O)Nc1cccc(SC(F)(F)F)c1 | 297 nM (active) | – |
| O=C(Nc1cccc(Br)c1)c1ccccc1NC(=O)C1CCCCC1 | 2650 nM (active) | – |
| COc1ccccc1C(=O)Nc1ccc(C(=O)Nc2cccc(C(F)(F)F)c2)cc1 | – | -2.02% (inactive) |
| CCOc1ccccc1C(=O)Nc1ccncc1C(=O)Nc1cccc(S(=O)(=O)C(F)(F)F)c1 | 747 nM (active) | – |
| CCCCC(=O)Nc1ccccc1C(=O)Nc1cccc(C(F)(F)F)c1 | 5290 nM (active) | – |
| CC(C)(C)c1cccc(NC(=O)c2ccccc2NC(=O)C2CCCCC2)c1 | 2650 nM (active) | – |
| CCOc1ccccc1C(=O)Nc1cnccc1C(=O)Nc1cccc(S(=O)(=O)C(F)(F)F)c1 | 2970 nM (active) | – |

| SMILES | Potency | efficacy |
| --- | --- | --- |
| Cc1ccccc1C(=O)Nc1ccccc1C(=O)Nc1cccc(C(F)(F)F)c1 | 4200 nM (active) | – |
| CCOc1ccccc1S(=O)(=O)Nc1ccccc1C(=O)Nc1cccc(S(=O)(=O)C(F)(F)F)c1 | – | -2.44% (inactive) |
| O=C(Nc1ccccc1C(=O)Nc1cccc(C(F)(F)F)c1)c1ccccc1Cl | 3740 nM (active) | – |
| CCOc1ccccc1C(=O)Nc1ncccc1C(=O)Nc1cccc(S(=O)(=O)C(F)(F)F)c1 | 1670 nM (active) | – |
| COc1ccccc1C(=O)N(C)c1ccccc1C(=O)Nc1cccc(C(F)(F)F)c1 | – | -2.4% (inactive) |
| O=C(Nc1cccc(C(F)(F)F)c1)c1ccccc1NC(=O)C1CCC1 | 2970 nM (active) | – |
| O=C(Nc1cccc(S(=O)(=O)C(F)(F)F)c1)c1ccccc1NC(=O)c1ccccc1OCC(F)(F)F | 66.6 nM (active) | – |
| CCOc1ccccc1C(=O)Nc1ccccc1CNc1cccc(S(=O)(=O)C(F)(F)F)c1 | 2650 nM (active) | – |
| O=C(Nc1cccc(C(F)(F)F)c1)c1ccccc1NC(=O)C1CCCCC1 | 1880 nM (active) | – |
| CCSc1ccccc1C(=O)Nc1ccccc1C(=O)Nc1cccc(S(=O)(=O)C(F)(F)F)c1 | 529 nM (active) | – |
| COc1ccc(C(=O)Nc2ccccc2C(=O)Nc2cccc(C(F)(F)F)c2)cc1 | 9400 nM (active) | – |
| COc1ccccc1C(=O)Nc1ccccc1C(=O)Nc1cccc(S(=O)(=O)C(F)(F)F)c1 | 188 nM (active) | – |
| COc1cccc(OC)c1C(=O)Nc1ccccc1C(=O)Nc1cccc(C(F)(F)F)c1 | 7470 nM (active) | – |
| O=C(Nc1cccc(S(=O)(=O)C(F)(F)F)c1)c1ccccc1NC(=O)C1CCCCC1 | 1060 nM (active) | – |
| O=C(Cc1ccccc1)Nc1ccccc1C(=O)Nc1cccc(C(F)(F)F)c1 | 8380 nM (active) | – |
| O=C(Nc1cccc(SC(F)(F)F)c1)c1ccccc1NC(=O)C1CCCCC1 | 1880 nM (active) | – |
| CC(C)Oc1ccccc1C(=O)Nc1ccccc1C(=O)Nc1cccc(C(F)(F)F)c1 | 471 nM (active) | – |
| CSc1cccc(NC(=O)c2ccccc2NC(=O)C2CCCCC2)c1 | 5290 nM (active) | – |
| COc1ccccc1C(=O)N(C)c1ccccc1C(=O)N(C)c1cccc(C(F)(F)F)c1 | – | 0.957% (inactive) |
| CCOc1ccccc1C(=O)Nc1cccnc1C(=O)Nc1cccc(S(=O)(=O)C(F)(F)F)c1 | 4710 nM (active) | – |

Source: PubChem BioAssay AID602256 (National Center for Advancing Translational Sciences (NCATS), 2012)
